Screens as filed in PubChem BioAssay.
NPC1 promoter act = qHTS Assay for NPC1 Promoter Activators; Huh7 NPC1 promoter luciferase reporter, 24 h; Potency, µM (top dose mostly 9.22 µM), for the others: at the top dose activation, usual class: activators; hit rate 2.4% among 320,000; AID 485313, 2010; note: % of control where 0% means no effect; nearly all actives have a fitted effect of over 60% in size
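Huh7 cells stably carrying NPC1 promoter–luciferase, plated in Opti-MEM with 10% FBS for 2 h, were exposed to compound in DMSO for 24 h at 37 °C; luciferase reagent was added for 10 min and luminescence read.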
Rab9 promoter act = qHTS Assay for Rab9 Promoter Activators. Huh7 Rab9 promoter-luciferase reporter, luminescence, 24 h. Potency, µM (doses to about 9.22 µM), for inactives: at the highest dose activation, negative = inhibition, most hits filed as activators. hit rate 2.8% among 320,000. AID 485297, 2010; note: % of control where 0% means no effect; nearly all actives have a fitted effect of over 60% in size
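Huh7 cells stably carrying a Rab9 promoter-luciferase reporter, 1500 cells per well in OP-MEM I with 10% FBS, treated with compound 24 hours at 37C. Luciferase activity read by luminescence after 10 minutes with Amplite reagent.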
KinaseGlo FLuc = Counterscreen for Luciferase (Kinase-Glo TM) Inhibition; Kinase-Glo luciferase, ATP luminescence, 8 min; Luciferin 4-monooxygenase (Photuris pensylvanica), Q27757; Potency, µM (doses to about 38.3 µM), without a hit: top-dose activity change, negative = inhibition, hits mostly inhibitors; hit rate 0.28% among 200,000; note: % is set by controls: 0 for no effect and ±100 for the full control effect; nearly all actives have a fitted effect of over 60% in size
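Kinase-Glo luciferase light output from ATP and luciferin was measured with 10 uM ATP, within the enzyme's linear range. Buffer: 50 mM imidazole pH 7.2, 50 mM KCl, 7 mM MgCl2, 0.01% Tween 20, 0.05% BSA; luminescence read after 8 min at ambient temperature.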
FLuc counter = qHTS profiling assay for firefly luciferase inhibitor/activator using purifed enzyme and Km concentrations of substrates (counterscreen for miR-21 project); Luciferin 4-monooxygenase (Photinus pyralis), P08659; purified FLuc, Km substrates, luminescence inhibition; Potency, µM (doses to about 57.5 µM), inactives show at the top dose activity change, negative = inhibition, actives largely listed as inhibitors; hit rate 6.9% among 360,000; AID 588342, 2011;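 note: plate controls were vehicle for no effect and reference inhibitor for full effect; nearly all actives have a fitted effect of over 55% in size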
Target sequence (P08659 whole entry, looked up): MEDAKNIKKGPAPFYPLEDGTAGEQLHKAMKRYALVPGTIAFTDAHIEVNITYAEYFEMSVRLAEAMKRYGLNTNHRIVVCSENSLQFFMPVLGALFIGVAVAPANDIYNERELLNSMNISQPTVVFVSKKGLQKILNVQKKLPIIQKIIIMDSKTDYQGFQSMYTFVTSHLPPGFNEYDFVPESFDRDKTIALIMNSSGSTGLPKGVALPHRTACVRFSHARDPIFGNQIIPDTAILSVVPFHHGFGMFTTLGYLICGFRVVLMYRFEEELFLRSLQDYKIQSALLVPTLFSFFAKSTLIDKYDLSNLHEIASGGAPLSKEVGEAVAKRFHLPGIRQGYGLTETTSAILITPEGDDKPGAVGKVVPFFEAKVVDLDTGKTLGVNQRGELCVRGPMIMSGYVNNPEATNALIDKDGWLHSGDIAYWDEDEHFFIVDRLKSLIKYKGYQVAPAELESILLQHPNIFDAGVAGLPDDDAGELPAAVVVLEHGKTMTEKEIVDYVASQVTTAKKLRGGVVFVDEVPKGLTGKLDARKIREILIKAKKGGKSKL
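Biochemical qHTS of compounds, final roughly 60 µM downward over six points, against 10 nM purified firefly luciferase using Km concentrations of substrates (10 uM D-luciferin, 10 uM ATP) in Tris acetate pH 7.5 buffer; luminescence output.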
ELG1 genotox = qHTS screen for small molecules that induce genotoxicity in human embryonic kidney (HEK293T) cells expressing luciferase-tagged ELG1; HEK293T ELG1-luciferase reporter, luminescence, 16 h; Potency, µM (highest dose often 46 µM), without a hit: at the highest dose activity change, positive = activation, usual class: activators; hit rate 1.3% among 330,000; note: % of control where 0% means no effect; nearly all actives have a fitted effect of over 60% in size
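Luminescence read-out: rising ELG1-luciferase signal, reflecting elevated ELG1 protein under genetic stress, flags genotoxic compounds. Cells were treated for 16 hr at 37 °C before ONE-Glo detection.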
SMN2 splice up = qHTS Assay for Enhancers of SMN2 Splice Variant Expression; Potency, µM (doses to about 46.1 µM), for inactives: at the highest dose activity change, positive = activation, hits mostly activators; HEK293 SMN2-luciferase splicing reporter, luminescence, 30-36 h; AID 1458, 2008; hit rate 2.8% among 210,000; note: % of control where 0% means no effect; nearly all actives have a fitted effect of over 55% in size
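qHTS luciferase splicing reporter: luminescence rises when SMN2 exon 7 is included in transfected HEK293 cells. Compound exposure lasted 30-36 h at 37C, with 4.5 mM final sodium butyrate as control, followed by a ONE-Glo read.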
* hit, by the source's call; u = inconclusive; x = no result given; [ ] = remark or other dose. Most compounds without a hit are left out; they make up all but 7.3% or so of the library. Calls come from the whole dose curve; as a rule, active = well fitted curve in the direction sought with a large enough effect; inconclusive = small, poorly fitted or top-dose-only effect, or another doubt; inactive = no such curve, though single readings can be large; an effect the other way counts as inactive or inconclusive. Potency is the fitted concentration of half-maximal effect.

SMILES	NPC1 promoter act	Rab9 promoter act	KinaseGlo FLuc	FLuc counter	ELG1 genotox	SMN2 splice up
Cc1ccc(CN2CCSc3ccc(C(=O)Nc4ccc(Cl)cc4)cc32)cc1	x	x	x	u	x	11µM*
Cc1ccc(NC(=O)c2cc(C)nc3ccccc23)c(C)c1	-5%	0%	x	1%	-3%	x
Cc1cc(C(=O)COC(=O)c2ccco2)c(C)n1Cc1ccco1	u	1.4µM*	-10%	0.21µM*	2.6µM*	13%
CCN(CC)c1ccc(CN(C(=O)Cc2coc3ccc(C)cc23)C2CCS(=O)(=O)C2)cc1 (stereo unspecified)	x	x	x	6%	x	-14%
Cc1csc(NC(=O)c2ccccc2)n1	4µM*	3.5µM*	x	9.5µM*	u	x
COc1ccccc1NC(=O)C(Cc1ccccc1)NS(=O)(=O)c1cccc2nsnc12 (stereo unspecified)	x	x	x	-12%	x	-10%
Cc1ccc(Cc2cnc(NC(=O)c3ccco3)s2)cc1	0.63µM*	0.63µM*	-5%	0.85µM*	1.8µM*	13µM*
CC1=NN(C(N)=S)C(=O)C1N=Nc1c(C)cc(C)cc1C (stereo unspecified)	-1%	26%	1%	u	u	-26%
O=C(OCc1cnc(Cl)s1)c1cccc(Cl)c1	-2%	8%	-4%	-1%	-1%	x
CCC(C)c1ccc(NC(=O)c2ccco2)cc1 (stereo unspecified)	0.14µM*	0.32µM*	x	0.43µM*	0.58µM*	x
Cc1ccc(C)c(-n2[nH]c3c4c(ccc3c2=O)C(=O)c2ccccc2C4=O)c1	1%	7%	-7%	15µM*	-7%	-21%
CC(C)OC(=O)Nc1ccc2c(c1)N(C(=O)N1CCN(C)CC1)c1ccccc1CC2	u	u	x	6µM*	u	x
CCCNC(=O)NNC(=O)c1cc(-c2ccc3c(c2)OCO3)nc2ccccc12	1%	-7%	x	13µM*	0%	x
CCOc1ccc(/C=C/c2nc(C#N)c(NCCc3ccccc3)o2)cc1	x	x	x	2%	x	-1%
CCOC(=O)c1ccc(N=C2NC(=O)CS2)cc1	2%	-6%	5%	0%	5%	u
CCCC(=O)Nc1nc(C(=O)OCC)cs1	9%	3%	-1%	-5%	4%	-8%
COC(=O)c1ccc(CSc2nnc(C)s2)cc1	u	3.5µM*	-7%	u	27%	25µM*
CCc1ccc(OCC(=O)Nc2ncn[nH]2)c(Br)c1	x	x	x	1.1µM*	x	u
CC1(C)N=C(N)N=C(N)N1c1cccc(OCc2cccc(N)c2)c1	x	x	-6%[7.66 µM]	x	x	-4%[9.22 µM]
CCOC(=O)c1scc(-c2ccccc2)c1S(=O)(=O)N1CCN(c2ccccc2OC)CC1	x	x	x	0%	x	x
Cc1ccc(NC(=O)/C(C#N)=C/c2ccccc2Cl)cc1C	x	x	x	11µM*	x	-7%
O=C(O)c1cc(=O)[nH]c(SCc2ccccc2)n1	x	x	-4%[7.66 µM]	x	x	2%[9.22 µM]
CCC(C)(C)C1CCc2[nH]nc(C(=O)NC3CCCC3)c2C1 (stereo unspecified)	12%	17%	x	-14%	-4%	x
CC(C)(C)n1ncc2c(=O)n(Cc3cc(F)c(F)cc3Cl)cnc21	x	x	x	-1%	x	x
O=C(Cc1ccccc1)NC(=S)Nc1ccc2oc(-c3ccccc3F)nc2c1	u	u	-2%	13µM*	15%	u
SMILES	NPC1 promoter act	Rab9 promoter act	KinaseGlo FLuc	FLuc counter	ELG1 genotox	SMN2 splice up
CCOC(=O)c1nc(NCc2ccccc2)sc1C	19%	24%	x	u	12%	x
C(=N\Nc1nc2ccccc2[nH]1)/c1ccc2ncccc2c1	1.4µM*	0.79µM*	x	2.1µM*	-8%	x
CCOC(=O)c1cnc(NCc2ccccc2OC)c2ccccc12	x	x	x	-12%	x	x
CC(C)(C)c1ccc(C(=O)/C=C2\NC(=O)CS2)cc1	0.4µM*	0.63µM*	-8%	0.3µM*	u	3.2µM*
O=C(CNC(=O)c1ccc(-c2ccccc2)cc1)Nc1ccc(S(=O)(=O)Nc2ncccn2)cc1	-2%	13%	x	17µM*	-2%	x
CCCN1CCN(C(=O)c2ccccc2-c2nc3ccccc3s2)CC1	2%	-1%	0%	1%	0%	10%
Cc1c(CCNC(=O)c2ccc(C(C)(C)C)cc2)sc2nc(-c3ccc(F)cc3)nn12	x	x	x	-3%	x	x
O=C(Nc1cccc(-c2csc(-c3ccccc3)n2)c1)c1cccs1	4%	-1%	17%	11µM*	-12%	-23%
CCN(CC)S(=O)(=O)c1ccc2c(c1)N(CC(=O)NCc1ccccc1)C(=O)C1CCCCN21 (stereo unspecified)	x	x	x	5%	x	x
S=C(Nc1ccccc1Cl)Nc1ccc(Cl)cc1Cl	3%	12%	-2%	-6%	2%	-26%
CC(=O)Oc1ccc2cc(-c3nc4ccccc4n3C)c(=O)oc2c1	u	2.8µM*	-8%	u	u	u
CCCOc1cccc(C(=O)Nc2cccc(NC(=O)c3ccco3)c2)c1	-3%	-6%	0%	17µM*	-3%	8%
COCCCn1cnc2c(c1=O)c1nc3ccccc3nc1n2-c1ccccc1	1%	2%	-2%	2%	-1%	-7%
NS(=O)(=O)c1ccc(N/C=C\C(=O)c2ccc(F)cc2)cc1	4µM*	3.5µM*	-5%	15µM*	u	13µM*
COC(=O)N1C2CC(=O)O[C@@H]3c4cc5c(cc4[C@]1(C)[C@@]3(Br)c1ccccc12)OCO5	x	x	-9%[7.66 µM]	x	x	-30%[9.22 µM]
CCOc1ccc(C(CC(=O)O)NC(=O)COc2ccc3ccccc3c2)cc1OC (stereo unspecified)	-4%	-4%	x	-6%	0%	x
CCN(c1ccc(OC)cc1)S(=O)(=O)c1ccc2[nH]c3c(c2c1)CCCCC3	x	x	x	-7%	x	x
Cc1cccc(-c2nc3nc(C)cc(NC(C)c4ccccc4)n3n2)c1 (stereo unspecified)	x	x	x	17µM*	x	x
Nc1cc(C(=O)c2ccccc2)ccc1N1CCOCC1	u	25%	0%	17µM*	6%	u
CC(=O)c1cccc(NS(=O)(=O)c2cc3c(cc2C)n(C)c(=O)c(=O)n3C)c1	x	x	x	3%	x	x
O=[N+]([O-])c1cccnc1NCCc1ccccc1	u	3.2µM*	x	11µM*	u	x
